Source: PubChem BioAssay AID1159580 (chemical genetic matrix, 2015)
Screen size: about 5,500 compounds; about 2,000 (36%) were called active. Inconclusive results (about 18%) are left out. Rule as the data show it: active = normalized growth mostly below about 0.91 (no sharp cut-off); inconclusive = no clear call, values can overlap the other calls; inactive = mostly above about 0.92. The list shows a part of the results.

Experiment: chemical genetic growth profiling, strain panel (AID 1159580);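 also: tested at 20 µM; growth read once vehicle control cultures reached saturation at 30 °C; 1 = growth at the plate median or of vehicle wells; lower values mean less growth of the strain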
Details: S. cerevisiae deletion strains, growth OD

Measured: normalized growth

Cn1cc(C2=C(c3ccc(Cl)cc3Cl)C(=O)NC2=O)c2ccccc21
inactive: locus YAL040C, strain CLN3, hits give low values 1.02 | locus YCL061C, strain MRC1 (second series), hits give low values 1.01 | locus YDR363W, strain ESC2, hits give low values 1.01 | locus YER002W, strain NOP16, hits give low values 0.994 | locus YMR263W, strain SAP30, hits give low values 1.01 | locus YNL175C, strain NOP13, hits give low values 1 | locus YNL197C, strain WHI3, hits give low values 1 | locus YNL224C, strain SQS1, hits give low values 1.02 | locus YNL322C, strain KRE1, hits give low values 1 | locus YOR083W, strain WHI5 (second series), hits give low values 1.01 | locus YPL241C, strain CIN2, hits give low values 1.01
